# Bioassay records as filed in PubChem.
# Only some compounds are listed: those with a hit (about 5.7% of all), similar ones and a draw of the others.
# KB-3-1 cytotox: kills parental KB-3-1 adenocarcinoma cells | KB-3-1 viability, CellTiter-Glo ATP luminescence, 72 h | Potency, µM (titrated, usually from 46.1 µM), hits mostly cytotoxic | 400,000 compounds, 1.4% hits | AID 1347075; note: nearly all actives have a fitted effect of over 60% in size
#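 Screening of KB-3-1 cells (DMEM, 10% FBS, phenol-red free) ran from lowest to highest compound concentration; after 72 h at 37 °C viability was read luminescently and curves fitted.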
# HT1080 IDH1KD tx: toxicity to HT-1080 IDH1 knockdown cells (counter line). HT-1080 IDH1 knockdown viability, ATP luminescence, 48 h. Potency, µM (doses to about 46.1 µM), inactives show at the top dose activity, negative = toxicity, hits mostly cytotoxic. 360,000 compounds, 2% hits;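 note: 0% = DMSO wells and -100% = cell-free medium wells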
#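 IDH1KD HT-1080 cells, 750/well, RPMI + 5% FBS; compound pinned after 2 h settling; 48 h, 37 °C; CellTiter-Glo luminescence; % activity normalised to DMSO and no-cell wells; curves fitted, classed by r2 and efficacy.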
# KB-V1 cytotox: KB-V1 MDR subline cytotoxicity. KB-V1 MDR cells viability, CellTiter-Glo, 72 h. Potency, µM (titrated, usually from 46.1 µM), hits mostly cytotoxic. 400,000 compounds, 3.4% hits; note: nearly all actives have a fitted effect of over 60% in size
#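 Potencies derive from concentration-effect curves fitted to normalized luminescence (CellTiter-Glo) of KB-V1 cells treated for 72 h at 37 degrees C in phenol-red-free DMEM containing 10% FBS.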
# HT1080NT lethal: kills 2HG-producing HT-1080-NT fibrosarcoma cells; HT-1080-NT fibrosarcoma viability, CellTiter-Glo ATP luminescence, 48 h; Potency, µM (doses to about 46.1 µM), for the others: top-dose activity, negative = less viability, usual class: cytotoxic; 360,000 compounds, 1.6% hits; AID 686970;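 note: NT is the 2HG producing partner of a matched IDH1 knockdown line; 0% = DMSO-treated cells and -100% = media-only wells without cells; nearly all actives have a fitted effect of over 55% in size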
#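 Read-out is CellTiter-Glo luminescence after 10 minutes at room temperature, following 48 hours' compound treatment of HT-1080-NT cells (750 cells/well, RPMI, 5% FBS, 37 degrees C).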
# * = called active by the depositor; i = inactive; ? = inconclusive; · = no result given; [ ] = dose if it differs, or a comment. Calls come from the whole dose curve; as a rule, active = well fitted curve in the direction sought with a large enough effect; inconclusive = small, poorly fitted or top-dose-only effect, or another doubt; inactive = no such curve, though single readings can be large; an effect the other way counts as inactive or inconclusive. Unless noted, % is set by controls: 0 for no effect and ±100 for the full control effect; potency is the fitted concentration of half-maximal effect.
SMILES,KB-3-1 cytotox,HT1080 IDH1KD tx,KB-V1 cytotox,HT1080NT lethal
COc1cc(Cl)c(C)cc1Nc1nc2ccccc2nc1NS(=O)(=O)c1ccccc1,i,·,i,·
Cn1c(C(=O)N(Cc2ccccc2)Cc2ccccn2)cc2sccc21,i,?,i,?
Cc1ccc2cc(CN(C)C(=O)c3cccc(Cl)c3)c(=O)[nH]c2c1,i,·,i,·
CN(C)c1ccc(C(=O)/C=C/c2ccc(Br)cc2)cc1,i,-3%,i,0%
COc1cc(C2c3[nH]c4ccccc4c3C[C@H]3C(=O)N(CCO)CC(=O)N23)cc(OC)c1OC (stereo partly specified),i,?,i,-5%
COc1ccccc1NC(=O)C1CCCN(c2ncnc3c2nc2n3CCCCC2)C1 (stereo unspecified),i,-4%,?,-3%
CCCCOc1ccc(C(=O)NCCN2CCC(n3c(=O)[nH]c4ccccc43)CC2)cc1,i,16µM*,?,?
CCc1ccc(S(=O)(=O)N2c3ccc(C)cc3C3CN(C)CCC32)cc1 (stereo unspecified),i,-2%,21µM*,-3%
CN(C)c1ccc(CNC(=O)Cn2c(=O)oc3cc(S(=O)(=O)N4CCCCCC4)ccc32)cc1,i,·,i,·
CCCC(=O)NNc1c2ccccc2nc2ccccc12,i,9%,16µM*,-1%
O=C(/C=C/c1ccccc1)NC(=S)NNC(=O)c1ccco1,i,-8%,i,-15%
COc1ccc(S(=O)(=O)NCc2ccc(C(=O)N3CCc4ccccc4C3)cc2)cc1,?,-1%,5.8µM*,4%
CCCCCCN1C=C/C(=C\C=C(C#N)C#N)c2ccccc21,16µM*,-15%,?,-3%
O=C(NCCc1ccc(F)cc1)C(=O)NCC1CCCN1S(=O)(=O)c1ccccc1 (stereo unspecified),18µM*,?,5.8µM*,-19%
Cc1oc2ccc(O)c(CN3CCN(C)CC3)c2c1C(=O)Nc1cccc(Cl)c1C,i,·,i,·
COc1ccc(CCNC(=O)Nc2nc(C(N)CCc3ccccc3)cs2)cc1OC (stereo unspecified),i,?,i,16µM*
CC1(C)N=C(N)N=C(N)N1c1ccc(OCC(=O)N2CCOCC2)c(Cl)c1,?,0.13µM*,i,0.52µM*
Cc1cc(N2CCOCC2)ccc1/C=C\[N+](=O)[O-],i,5.8µM*,?,4.1µM*
CC1CCC(C(C)C)C(OC(=O)Cn2c(-c3ccc(Cl)cc3)[n+](C)c3ccccc32)C1 (stereo unspecified),?,5.8µM*,i,5.8µM*
Cc1ccccc1OCC(=O)Nc1ccccc1NC(=O)c1ccco1,i,4%,i,4%
O=C(O)C1C(c2ccccc2)=C1c1ccc(Br)cc1 (stereo unspecified),i,2%,i,0%
Cc1ccc(NC(=O)Cc2coc3ccc(C(C)C)cc23)cc1Cl,?,·,16µM*,·
COc1ccc(CNC(=O)c2cc3c(=O)n4cccc(C)c4nc3s2)cc1,i,·,i,·
COc1ccc(C(=O)Nn2c(SCC(=O)c3ccc(Cl)cc3)nc3ccccc3c2=O)cc1,i,?,5.8µM*,?
O=C(CNC(=O)c1ccccc1F)N/N=C/c1cc(Br)ccc1OC(=O)/C=C/c1ccco1,?,4.6µM*,16µM*,-41%
SMILES,KB-3-1 cytotox,HT1080 IDH1KD tx,KB-V1 cytotox,HT1080NT lethal
COc1ccc(S(=O)(=O)NCc2cccnc2)cc1Br,i,16µM*,i,0%
CCCCCCCNC(=O)C1(CC2CC(c3cccc(Br)c3)=NO2)CCN(C(=O)CCCCCBr)CC1 (stereo unspecified),?,?,i,16µM*
N#Cc1c(Cl)nsc1NC(=O)c1ccccc1,?,13µM*,7.3µM*,8.2µM*
COc1cccc(-n2nnnc2SCC(=O)NC2CCCC2)c1,i,-1%,21µM*,-3%
Cc1ccc(OCc2nc3ccccc3n2Cc2ccccc2Cl)cc1,i,·,i,·
CCn1c(CNC(=O)C23CC4CC(CC(C4)C2)C3)nnc1SCC(=O)Nc1ccc(F)cc1,i,·,i,·
Cc1cc(C)nc(NC(N)=NCCc2ccccc2)n1,5.2µM*,23µM*,i,10µM*
COC(CN(C(=O)CCl)C(C(=O)NC1CCCCC1)c1ccc(Cl)cc1)OC (stereo unspecified),?,-19%,?,-11%
Cc1c(C(=O)O)sc2nc(-c3cccs3)cc(C(F)(F)F)c12,i,0%,i,-9%
COc1cc(SC)ccc1C(=O)Nc1ccc(S(=O)(=O)Nc2nccc(C)n2)cc1,i,·,i,·
COc1ccc(NC(=O)c2oc3ccccc3c2C)c(OC)c1,?,-6%,21µM*,-6%
CCn1c(SCC(O)c2ccccc2)nnc1-c1ccccc1 (stereo unspecified),i,-2%,i,6%
COc1cc(C)c(Cl)cc1S(=O)(=O)NCCc1c(C)[nH]c2ccccc12,i,·,i,·
O=C(CN1CCN(Cc2ccc3c(c2)OCO3)CC1)Nc1cc(S(=O)(=O)N2CCCC2)ccc1Cl,i,10%,?,3%
Cc1ccccc1N=C1NC(=O)/C(=C/c2cccn2C)S1,?,-27%,7.3µM*,-29%
CCC(c1nnnn1C(C)(C)C)N(Cc1ccco1)Cc1cc2cccc(C)c2[nH]c1=O (stereo unspecified),i,-5%,23µM*,0%
Oc1ccccc1C1C=C(c2ccc3c(c2)OCO3)NC(c2cccc(Cl)c2)N1 (stereo unspecified),i,·,i,·
COc1cc(N2C(=O)C=CC2=O)ccc1N1C(=O)C=CC1=O,18µM*,9.2µM*,?,?
Cc1ccc(Cl)cc1NS(=O)(=O)c1cc2c(cc1F)NC(=O)CC2,i,·,i,·
CC(C)Oc1cccc(C2CC(=O)Nc3cc4c(cc32)OCO4)c1 (stereo unspecified),3.7µM*,·,?,·
COc1ccc(CCNc2cc(C)nc3c(-c4ccccc4)c(C)nn23)cc1OC,i,-1%,8.2µM*,-1%
Cc1cc(SCC(=O)NCc2ccc(Cl)cc2)nc(=O)[nH]1,i,·,i,·
COc1cc2c(cc1OC)C(C)N(C(=O)c1c(C)noc1C)CC2 (stereo unspecified),?,?,?,-25%
Cc1ccc(-n2ccnc(NCCc3ccc(S(N)(=O)=O)cc3)c2=O)cc1C,i,·,i,·
Cc1csc(NC(=O)c2cc(-c3ccccc3)nc3ccccc23)n1,?,-24%,2.3µM*,-23%
CCc1ccccc1NC(=O)CSc1nc2n[nH]c(C)c2c(=N)n1-c1cccc(OC)c1,i,?,8.2µM*,-29%
CC(NC(=O)c1ccc(CS(=O)(=O)c2ccc(Cl)cc2)o1)c1ccc2c(c1)OCCO2 (stereo unspecified),i,-2%,10µM*,4%
CC(=O)c1ccc(N2CCN(C(=S)Nc3cc(C)ccn3)CC2)cc1,?,·,i,·
COc1cc(OC)c2c(-c3ccccc3)cc(=O)oc2c1C(CCN1CCOCC1)c1ccc2c(c1)OCO2 (stereo unspecified),i,?,i,23µM*
COc1ccccc1C(CNc1ccc(S(=O)(=O)N2CCCC2)cc1[N+](=O)[O-])N(C)C (stereo unspecified),i,-2%,12µM*,?
